Data as given in paper PMC12864922, “TDP-43 directly inhibits mRNA accumulation in neurites through modulation of mRNA stability”.
The full ranking holds about 9,900 sequences; the median of “r (bound/input frequency ratio)” is about 0.7, and the highest 2% start at about 6.5. Many of the other results were omitted from the sample, so the highest values are more common in it than they were.

B1: ENSMUSG00000032194.167|Kank2 (ssRNA)
RNA: GGGAGUUCUACAGUCCGACGAUCGCUUCGAUAUCCGCAUGCUAAGAGUAAACAGAGACUGUGAUACUGACCAAGUACAGGCGCUCGCUAUGAAGCCCAUAUGUUCCUGAUUAAGAGCUGGCUGGCCUCAGAGCACUCCCAGAACUAGCUUAAAGUGACAGGCUUUGCUGAAAUCCAAAGGGACAAAAGAGUAGUUUUAUGUUUGUGUGUUUGUUUUUAAUGCCCUGGAGCUCCUGCUGGUGACAGGAGAGACAGACAGGCUGCACCUUUCUCUAACUGGGGUUCCUUUCUGGCCCCAGGAUCUCUCUUGCGGUCGCACUAGUGUGGAAUUCUCGGGUGUCAAGG
B2: ENSMUSG00000061578.337|Ksr2|72:76 (ssRNA)
RNA: GGGAGUUCUACAGUCCGACGAUCGCUUCGAUAUCCGCAUGCUAACCAGUCACCUGCCUCCCAGGGUUCUGCCUUGCCCUUAAGCUAGGGUCCUUCAAGCAUCCACAGACUUAGACACACGUGGUAACAUGCUUGUAAUCCUGGCACUCUGGAGGCUGAGGCAGGAGGAUAACAAGUCUAGACUAUAUAUGAUUUCUGAGGGUCUGUUAGUGAAUAAGUACCUGGAUGACAUGGGACAAGUCCCAGCCUUCCCUGCUCCUGCGCUGCUCUUCCUCUUAUGGGAUAGGGUCUAGGUCAAAUGUCACUCUUGCGGUCGCACUAGUGUGGAAUUCUCGGGUGUCAAGG
B3: ENSMUSG00000061578.1309|Ksr2 (ssRNA)
RNA: GGGAGUUCUACAGUCCGACGAUCGCUUCGAUAUCCGCAUGCUAUCUGCACCCAACUGAAUCUCCCACCCUCAAGUGUACCUCUCAGGAUAUCCCCAGGCACACGAAGAUGGAAUGGAAAGCCAGUGGGUAUCUCCCACCCACUUAGAUGCUGAUGGCCUGGGACUAUAAACAGGGACAGUUGGGUCUCCUAAGGAAUAGCUUCCAGGUCCAGGAUGCUGGCAUCUCCCAGAGAGAACUCCAUCCCCUGACCACCAAGGCCUUUGUAGAAGCAGGAAUCUCUUCCUCCUGUCCCACAGCCCCCACUCUUGCGGUCGCACUAGUGUGGAAUUCUCGGGUGUCAAGG
B4: ENSMUSG00000029636.197|Wasf3 (ssRNA)
RNA: GGGAGUUCUACAGUCCGACGAUCGCUUCGAUAUCCGCAUGCUAGACUUCCCCUCUCCUGCCCUGAUCCUUUUUACCAAAUGGCGAUUCCAUAGUCCUGGCUGAGGCAGGGGCUCAAAGUCCAGUGUCUGCUUUGCAAUUCUGGAAGGACAGCUGCUUAUUUAAAUAAGUCUGUGAUAUCCGCAGGCUUGGGUUACAGGGAGGACCUUGCAGAGGGACCAGGACACUGCCUUCCCUUAGGUGCAUUAUUUACGUGGCCUGCAGCUCUUAAUAUCUCUCACUGUUUAUGAAAAGAAAGAUUCAGACUCUUGCGGUCGCACUAGUGUGGAAUUCUCGGGUGUCAAGG
B5: ENSMUSG00000029636.77|Wasf3 (ssRNA)
RNA: GGGAGUUCUACAGUCCGACGAUCGCUUCGAUAUCCGCAUGCUAAAGAUCACUGGCUGUGUGUCUCAGUGAUGUCUUCCAACCAGUGGGUGAUACGUUUUCCUGUUUCUUCCCUUUGCAAAUUGAAUUCCAGGUAGAUAUGGUUGUAGAGGGGAAAGUUUAACAAAUCAGAAUGAAAUGUUUGUCUGUUUGCACACUGGGCCUGGUGGCCUCCAAGGAAAUGUGUACGAUCGUUUGCUUUCUCUAUCUUGGCGCUUGCAACCGAGAGCGGCCAUUUUUAUGAGGGGAGCCCUGUGGGUACUCAUCUCUUGCGGUCGCACUAGUGUGGAAUUCUCGGGUGUCAAGG
B6: ENSMUSG00000090935.714|Synj2bp (ssRNA)
RNA: GGGAGUUCUACAGUCCGACGAUCGCUUCGAUAUCCGCAUGCUAAGAGCUCUGCUCUCUGAGCAUCUGCCCCAGAUACAGAGGCAGAGUAUGAAGUGGAACAUUGUUUUAUUCCUAGGUGCUCAGGACAGACUGAUCAACCUCCAGUAACAUAUGUGGUUAGUAAGUGCUUCAGCUUGUGUAGCCAUUAAUAACCAAGUCAUAGGAUUGUGAAUCUAAAAUACUCCUGGGUAAAAUUUGUAUUAGAAUGGAAAAAAAAAUGAGGGUCAGAAAGGUGAGCUAACUUCAAGUUAGAUACUCCCCUCCUCUUGCGGUCGCACUAGUGUGGAAUUCUCGGGUGUCAAGG
B7: ENSMUSG00000061578.632|Ksr2|56:60;95:99 (ssRNA)
RNA: GGGAGUUCUACAGUCCGACGAUCGCUUCGAUAUCCGCAUGCUAUAGAGGGGACGGACAGCUCCCUGACCCUGGAUGGCCAGGAAUGGUGCUAGCUAGGCACACAGCCAAGCCCUUGAGGCUACUGUGAGUUAUGAGAACACACCAACCCUCAGCCCACAGACUGCAUAUGCCCCAGGACAGCUGUGAAGGUGACCCAAUACAAAAUCGUAAACUAACUUAAAACCAUUAAGGGUUUUUGUUUUGUUGUUGUUUGCUGGCUUUUUGUUUUUUGGGUUGGUUUUCUUUUUCUUUCUUUCUUUUUUCUCUUGCGGUCGCACUAGUGUGGAAUUCUCGGGUGUCAAGG
B8: ENSMUSG00000029636.428|Wasf3 (ssRNA)
RNA: GGGAGUUCUACAGUCCGACGAUCGCUUCGAUAUCCGCAUGCUAGUGGAUGGGUGGGUGGAUACAUGGAUGAGUGGAUGGGUGGAUUGGUGGGUGAGUGGAUAGGUGAAUGGAUGAUAGGUGGUGGAUGGUUGAGUGGGUGGAUUCAUGAUGGAUGGAUGGAUGGAUGGAUGGAUGGAUGGAUGGAUGAGUGGAUGGAUAAUAGGUUGAUGGGUGGAUAGGUAGAUGAGUGAAUAGAUAGAUAUAGAUCAGUGGGAGGAUUGGAAAGUAGGUGAAUGAAUGGAUGGCAGAUAGAUGGAUCAAUUCUCUUGCGGUCGCACUAGUGUGGAAUUCUCGGGUGUCAAGG
B9: ENSMUSG00000029636.430|Wasf3 (ssRNA)
RNA: GGGAGUUCUACAGUCCGACGAUCGCUUCGAUAUCCGCAUGCUAGUGGAUACAUGGAUGAGUGGAUGGGUGGAUUGGUGGGUGAGUGGAUAGGUGAAUGGAUGAUAGGUGGUGGAUGGUUGAGUGGGUGGAUUCAUGAUGGAUGGAUGGAUGGAUGGAUGGAUGGAUGGAUGGAUGAGUGGAUGGAUAAUAGGUUGAUGGGUGGAUAGGUAGAUGAGUGAAUAGAUAGAUAUAGAUCAGUGGGAGGAUUGGAAAGUAGGUGAAUGAAUGGAUGGCAGAUAGAUGGAUCAAUUACAGAUGGAUGGCUCUUGCGGUCGCACUAGUGUGGAAUUCUCGGGUGUCAAGG
B10: ENSMUSG00000029636.427|Wasf3 (ssRNA)
RNA: GGGAGUUCUACAGUCCGACGAUCGCUUCGAUAUCCGCAUGCUAAGCUAGGUGGAUGGGUGGGUGGAUACAUGGAUGAGUGGAUGGGUGGAUUGGUGGGUGAGUGGAUAGGUGAAUGGAUGAUAGGUGGUGGAUGGUUGAGUGGGUGGAUUCAUGAUGGAUGGAUGGAUGGAUGGAUGGAUGGAUGGAUGGAUGAGUGGAUGGAUAAUAGGUUGAUGGGUGGAUAGGUAGAUGAGUGAAUAGAUAGAUAUAGAUCAGUGGGAGGAUUGGAAAGUAGGUGAAUGAAUGGAUGGCAGAUAGAUGGACUCUUGCGGUCGCACUAGUGUGGAAUUCUCGGGUGUCAAGG

Each binder was assayed against TDP-43 (Homo sapiens, UniProt Q13148 1-414) (assay: RNA Bind-n-Seq with designed 260-mer pool; 25 mM Tris-HCl, 150 mM KCl, 3 mM MgCl2, BSA (printed 500 mg/mL), 20 units/mL SUPERase IN; pH not stated; 500 nM RNA pool, 1 h, 4 C; TDP-43 5, 50, 500 nM; high values mean tight binding). Settings: protein: recombinant; tags: SBP (GST cleaved off with PreScission; pGEX-GST-SBP).
Sequence of TDP-43 (Q13148 whole entry): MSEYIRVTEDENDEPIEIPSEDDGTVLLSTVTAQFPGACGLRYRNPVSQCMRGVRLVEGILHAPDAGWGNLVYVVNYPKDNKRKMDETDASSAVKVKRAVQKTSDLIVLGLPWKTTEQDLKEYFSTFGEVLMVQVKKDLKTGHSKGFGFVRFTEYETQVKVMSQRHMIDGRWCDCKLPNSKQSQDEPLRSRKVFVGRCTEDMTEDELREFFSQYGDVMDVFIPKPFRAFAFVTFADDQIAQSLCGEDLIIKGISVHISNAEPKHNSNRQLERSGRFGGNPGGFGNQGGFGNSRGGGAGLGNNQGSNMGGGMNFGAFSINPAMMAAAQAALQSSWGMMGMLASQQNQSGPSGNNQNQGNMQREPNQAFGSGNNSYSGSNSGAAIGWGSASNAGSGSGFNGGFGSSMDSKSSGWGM
In short: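 Duplicate measurements used two independent batches of recombinant SBP-tagged TDP-43, which was captured on streptavidin beads at 5, 50 or 500 nM. The beads were incubated with 500 nM of an in vitro-transcribed 260-nt 3′ UTR oligo pool for 1 h at 4 °C in 25 mM Tris-HCl, 150 mM KCl, 3 mM MgCl2, BSA and SUPERase IN. After washing, biotin elution, reverse transcription, PCR amplification and sequencing, binding was expressed as R: each oligo's normalized read abundance in the bound sample over its abundance in input.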
For B1, the binding signal was 3.92 R (bound/input frequency ratio). In the case of B2, the binding signal is reported as 0.335 R (bound/input frequency ratio). In the case of B3, the binding signal is reported as 0.602 R (bound/input frequency ratio). With B4 the binding signal was 0.304 R (bound/input frequency ratio). For B5, the binding signal was 4.99 R (bound/input frequency ratio). With B6 the binding signal was 1.22 R (bound/input frequency ratio). B7 was tested, and the binding signal was 0.54 R (bound/input frequency ratio). For B8, the binding signal was 8.28 R (bound/input frequency ratio). In the case of B9, the binding signal is reported as 4.31 R (bound/input frequency ratio). With B10 the binding signal was 4.15 R (bound/input frequency ratio).
